{
  "source": "PubChem BioAssay (NCI)",
  "note": "Values joined by “and” are separate entries in the source; they are usually repeats but may differ in a detail not shown here. Equal values may be shown once. The panel holds about 83,000 compounds, 20% with a hit somewhere; the sample as a whole holds those more often.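 Single-concentration screen, 48 h exposure, 96-well plates. Endpoint: percent growth. Below 10 = active.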 Active and inactive are the calls of the source.",
  "data": [
    {"test_system": "MDA-MB-468 breast", "assay": "NCI-60 one-dose screen, 48 h (100 = growth as untreated, 0 = no growth, -100 = all killed)", "details": "10 µM unless noted", "values": [
      {"smiles": "Cc1ccc(NC(=O)c2cc(NCc3cc(O)ccc3O)ccc2O)cc1", "growth": "86.6% (inactive)"},
      {"smiles": "NNc1c2ccccc2nc2ccccc12", "growth": "16.4% (inactive)"},
      {"smiles": "COc1ccc(NC(=O)CSc2nc(C)c(C(C)=O)n2-c2ccc([N+](=O)[O-])cc2)cc1", "growth": "91.4% (inactive)"},
      {"smiles": "CCN1C(=O)N(CC)C2C1NN=c1s/c(=C\\c3cccnc3)c(=O)n12", "note": "(stereo not given)", "growth": "23.3% (inactive)"},
      {"smiles": "CC(C)(O)c1cncc(-c2ccc3ncnc(N4CCc5cc(F)c(Cl)cc54)c3c2)c1", "growth": "-36% (active)"},
      {"smiles": "C#Cc1cccc(NC(=O)c2ccc(NC(=O)CCl)cc2)c1", "growth": "-34.6% [8.25 µM] (active)"},
      {"smiles": "CCCCCCCC/C=C\\CCCCCCCCOc1ccc(CC(=O)NCC[N+](C)(C)C)cc1", "growth": "60.1% (inactive)"},
      {"smiles": "COc1ccc(-c2nn(-c3ccc(NC(=O)Nc4ccc(Cl)c(C(F)(F)F)c4)cc3)cc2-c2ccncc2)cc1Cl", "growth": "-46.4% (active)"},
      {"smiles": "O=C(Cc1ccc(OCc2ccccc2)cc1)NCc1ccc2c(c1)OCO2", "growth": "81.5% (inactive)"},
      {"smiles": "c1ccc2[nH]c(-c3ccc(-c4nccc5c4[nH]c4ccccc45)cc3)nc2c1", "growth": "44.8% (inactive)"},
      {"smiles": "CCCc1cc2c(cc1Br)OCO2", "growth": "115% (inactive)"},
      {"smiles": "COc1cc(C2C=C(c3ccc(C)cc3)Nc3nc(SC)[nH]c(=O)c32)ccc1Oc1ccnc2cc(Cl)ccc12", "note": "(stereo not given)", "growth": "75.3% (inactive)"},
      {"smiles": "CN(C)CCCn1c2c(c3cnccc3c1=O)C(=O)c1ccccc1-2", "growth": "-1.59% (active)"},
      {"smiles": "Cc1c(O)cc(-c2cnc(N/N=C/c3ccccc3)s2)c(O)c1C", "growth": "61.6% (inactive)"},
      {"smiles": "CC(C)C(C#N)(C(C)C)C(C)C", "growth": "109% (inactive)"},
      {"smiles": "COC(=O)c1[nH]nc2c1C1(C(=O)N(C)c3ccccc31)C(C#N)=C(N)O2", "note": "(stereo not given)", "growth": "97.5% (inactive)"},
      {"smiles": "C#CC#CC#CC#CC#CC#CC#CC#CCC1OC[C@H](COC(=O)O[C@@H](C(=O)O[C@H]2C[C@@]3(O)[C@@H](OC(=O)c4ccccc4)[C@@H]4[C@]5(OC(C)=O)CO[C@@H]5C[C@H](O)[C@@]4(C)C(=O)[C@H](OC(C)=O)C(=C2C)C3(C)C)[C@@H](NC(=O)c2ccccc2)c2ccccc2)O1", "note": "(stereo not given in full)", "growth": "8.69% (active)"},
      {"smiles": "Cc1[nH]nc2c(=S)[nH]c(=O)[nH]c12", "growth": "101% (inactive)"},
      {"smiles": "CCN(CC)C(=S)SCCO", "growth": "94.6% (inactive)"},
      {"smiles": "COc1ccc(/C(C)=C(\\c2ccc(Cl)cc2)c2ccc(OCCN3CCCCCC3)cc2)cc1", "growth": "16.1% (inactive)"},
      {"smiles": "N#C/C(=C1C=C/C(=N/O)C(Cl)=C/1)c1ccc(Cl)cc1", "growth": "-8.37% (active)"},
      {"smiles": "O=[N+]([O-])c1ccc(-c2nc(-c3ccccc3)c(-c3ccccc3)n2-c2ccccc2)cc1", "growth": "2.29% (active)"},
      {"smiles": "N#Cc1ccc(-n2nnc3ccccc32)cc1C#N", "growth": "99.5% (inactive)"},
      {"smiles": "CCN(CC)CCOc1ccc(C(=C(c2ccccc2)C2CCCC2)c2ccc(OCCN(CC)CC)cc2)cc1", "growth": "-77.5% (active)"},
      {"smiles": "O=C(Oc1ccc2ccc(=O)oc2c1)c1ccc(Cl)cc1", "growth": "115% (inactive)"},
      {"smiles": "COc1ccc(C(=S)N2CCN(c3cccc(C)c3)CC2)cc1OC", "growth": "66.3% (inactive)"},
      {"smiles": "CCN(CC)CCN1C(=O)c2c(c3c4ccccc4[nH]c3c3[nH]c4ccccc4c23)C1=O", "growth": "89.2% (inactive)"},
      {"smiles": "COc1cc(-c2nn(-c3ccc(NC(=O)c4ccc(Cl)c(C(F)(F)F)c4)cc3)cc2-c2ccncc2)ccc1Cl", "growth": "26% (inactive)"},
      {"smiles": "CCc1cccc(Cl)c1", "growth": "113% (inactive)"},
      {"smiles": "C#Cc1cccc(Nc2nc(C)nc3cc(NC(=O)CCl)ccc23)c1", "growth": "-78.5% (active)"},
      {"smiles": "COc1ccc(-c2c(C)noc2-c2ccc(O)cc2O)cc1", "growth": "77.8% (inactive)"},
      {"smiles": "COc1ccc(/C(C)=C(\\c2ccc(Cl)cc2)c2ccc(OCCN3CCCCC3)cc2)cc1", "growth": "55.5% (inactive)"},
      {"smiles": "Cn1cc(-c2csc(-c3c[nH]c4ccc(F)cc34)n2)c2cnccc21", "growth": "-49.6% (active)"},
      {"smiles": "CCN(CC)CCc1nc(-c2ccccc2)no1", "growth": "-1.63% (active) and 78.5% (inactive)"},
      {"smiles": "COc1cc2c3c(n([C@H]4CCOC4)c(=O)c2cc1OC)-c1cc2c(cc1C3=O)OCO2", "growth": "31.3% (inactive)"},
      {"smiles": "COc1ccc(OC)c(CCn2cncc2-c2c[nH]c3cc(Br)ccc23)c1", "growth": "-5.69% (active)"},
      {"smiles": "C[C@@H](Oc1cc(-c2cnn(C3CC4(CCCNC4)C3)c2)cnc1N)c1c(Cl)ccc(F)c1Cl", "note": "(stereo not given in full)", "growth": "-39.3% (active)"},
      {"smiles": "Sc1ccc(Nc2c3ccccc3nc3ccccc23)cc1", "growth": "44.1% (inactive)"},
      {"smiles": "CC(=O)c1cc2c(cc1F)C(C)(C)CCC2(C)C", "growth": "101% (inactive)"},
      {"smiles": "CC(C)(C)c1nn(-c2ccccc2)c2c1C(=O)CSC(c1ccc3c(c1)OCO3)N2", "note": "(stereo not given)", "growth": "120% (inactive)"}
    ]}
  ]
}
